An excerpt weighted towards active compounds, which were near 9.2% of everything screened.
Rab9 prom act: activators of Rab9 promoter | Huh7 Rab9 promoter-luciferase reporter, luminescence, 24 h | Potency, µM (series often up to 9.22 µM), for the others: at the top dose activation, negative = inhibition, most hits filed as activators | 320,000 tested, 2.8% active | AID 485297; also: % of control where 0% means no effect; nearly all actives have a fitted effect of over 60% in size
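Using Huh7 cells stably transfected with Rab9 promoter–luciferase, compounds were incubated 24 h at 37 °C, 5% CO2; luciferase luminescence was read 10 min after reagent addition.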
FLuc counter: counter-screen for miR-21 project: firefly luciferase inhibitors or activators; Potency, µM (doses to about 57.5 µM), inactives show top-dose activity change, negative = inhibition, actives largely listed as inhibitors; AID 588342; P08659; 360,000 tested, 6.9% active; purified FLuc, Km substrates, luminescence inhibition;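 also: plate controls were vehicle for no effect and reference inhibitor for full effect; nearly all actives have a fitted effect of over 55% in size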
Target sequence (P08659 whole entry, looked up): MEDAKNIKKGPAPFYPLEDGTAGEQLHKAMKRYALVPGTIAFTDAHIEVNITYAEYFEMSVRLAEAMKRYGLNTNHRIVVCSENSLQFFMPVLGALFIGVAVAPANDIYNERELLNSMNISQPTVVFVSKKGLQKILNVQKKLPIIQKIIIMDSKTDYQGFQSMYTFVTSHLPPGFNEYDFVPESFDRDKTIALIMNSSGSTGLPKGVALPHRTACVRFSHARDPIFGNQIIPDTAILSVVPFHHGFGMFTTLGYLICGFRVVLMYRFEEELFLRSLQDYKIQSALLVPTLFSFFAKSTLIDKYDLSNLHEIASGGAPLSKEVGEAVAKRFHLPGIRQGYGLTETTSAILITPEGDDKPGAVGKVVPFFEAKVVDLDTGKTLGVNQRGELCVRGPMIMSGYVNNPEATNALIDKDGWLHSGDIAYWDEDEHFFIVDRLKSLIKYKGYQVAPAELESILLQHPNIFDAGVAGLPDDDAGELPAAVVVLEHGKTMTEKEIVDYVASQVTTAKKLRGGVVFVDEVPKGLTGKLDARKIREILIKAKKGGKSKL
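Purified P. pyralis luciferase, 10 nM final, with Km-level 10 uM D-luciferin and 10 uM ATP in 50 mM Tris acetate pH 7.5, 10 mM Mg acetate, 0.01% Tween-20, 0.05% BSA; 6-point qHTS titration about 60 µM downward; luminescence read.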
ELG1 genotox: inducers of genotoxicity in HEK293T ELG1-luciferase cells. Potency, µM (highest dose often 46 µM), without a hit: top-dose activity change, positive = activation, actives largely listed as activators. HEK293T ELG1-luciferase reporter, luminescence, 16 h. AID 504466. 330,000 tested, 1.3% active; also: % of control where 0% means no effect; nearly all actives have a fitted effect of over 60% in size
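DMSO vehicle served as control against compound-treated ELG1-luciferase HEK293T cells; exposure lasted 16 hr at 37 °C and 5% CO2, followed by ONE-Glo luminescence detection after 30 min.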
SMN2 splice enh: increases expression of the SMN2 splice variant; HEK293 SMN2-luciferase splicing reporter, luminescence, 30-36 h; Potency, µM (titrated, usually from 46.1 µM), inactives show at the top dose activity change, positive = activation, hits mostly activators; 210,000 tested, 2.8% active; also: % of control where 0% means no effect; nearly all actives have a fitted effect of over 55% in size
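HEK293 cells carry an SMN2 […]–luciferase reporter in which exon 7 inclusion puts luciferase in frame. Cells were plated 10-12 h before compound addition, then incubated 30-36 h at 37C. ONE-Glo luminescence was read; sodium butyrate at 4.5 mM final served as control.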
ELG1 DNA repair: ELG1-dependent DNA repair inhibition | HEK293T ELG1-luciferase reporter, luminescence, 16 h; DNA damage induced by 5-fluorouridine | Potency, µM (doses to about 46.1 µM), without a hit: at the top dose activity change, negative = inhibition, most hits filed as inhibitors | 330,000 tested, 2.3% active | AID 504467; also: % is scaled to controls: 0 for no effect and ±100 for the full control effect; nearly all actives have a fitted effect of over 55% in size
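5-Fluorouridine DNA damage + compound/DMSO, 2,000 cells/well, 16 h, 37 °C/5% CO2. ONE-Glo, 30 min RT, luminescence. Readout = decrease in reporter signal.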
NPC1 prom act: NPC1 promoter activation; Huh7 NPC1 promoter luciferase reporter, 24 h; Potency, µM (top dose mostly 9.22 µM), inactives show top-dose activation, hits mostly activators; 320,000 tested, 2.4% active; also: % of control where 0% means no effect; nearly all actives have a fitted effect of over 60% in size
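Luminescence read-out of NPC1 promoter-driven luciferase in stably transfected Huh7 cells; compounds delivered in DMSO and left 24 h at 37C, 5% CO2, qHTS titration format.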
Numbers without * were called inactive; ? = inconclusive; . = no result given; [ ] = dose if it differs, or a comment. Calls follow the shape of the dose curve; as a rule, active = well fitted curve in the direction sought with a large enough effect; inconclusive = small, poorly fitted or top-dose-only effect, or another doubt; inactive = no such curve, though single readings can be large; an effect the other way counts as inactive or inconclusive. Potency is read from the fitted curve at half-maximal effect.

SMILES	Rab9 prom act	FLuc counter	ELG1 genotox	SMN2 splice enh	ELG1 DNA repair	NPC1 prom act
COc1cccc2cc(C(=O)Nc3ccccc3C)/c(=N/O)oc12	17%[1.84 µM]	6.7µM*	?	.	?	?
Cc1ccc(N2CC(c3nnc(Cc4ccc(Cl)cc4)o3)CC2=O)cc1 (stereo unspecified)	.	-9%	.	-13%	.	.
CC(=O)Nc1ccc(Oc2ccc3nc(C)[nH]c3c2)cc1	-5%	0%	2%	-39%	-2%	0%
CS(=O)(=O)N1CCN(c2ccc(NC(=S)NC(=O)c3cccs3)cc2)CC1	-8%	-2%	3%	.	16%	3%
CCOC(=O)C1CCN(c2ccccc2CN2CCN(c3ccccc3OCC)CC2)CC1	-2%	-2%	-22%	.	16µM*	-1%
O=C(COc1ccc(S(=O)(=O)N2CCCC2)cc1)Nc1ccc2c(c1)OCCO2	0%	?	-1%	-1%	-1%	6%
COc1ccc(C(=O)Nc2nc(-c3nnn(-c4cc(OC)ccc4OC)c3C)ns2)cc1	.	-12%	.	.	.	.
Cc1sc2nc(C3CCCCC3)nc(SCC(=O)N3CC(=O)Nc4ccccc43)c2c1C	3%	0%	0%	-14%	-3%	0%
COc1ccc(CNn2c(-c3cccs3)nc3ccccc3c2=O)cc1OC	2%	-10%	-9%	-87%	8.2µM*	-2%
COc1ccc(OC)c(CNn2c(-c3cccc(C)c3)nc3ccccc3c2=O)c1	-4%	-16%	-9%	-15%	18µM*	-3%
CC1(NC(=O)Cc2c(Cl)cccc2Cl)CCS(=O)(=O)C1 (stereo unspecified)	-4%	2%	3%	.	0%	-6%
COc1ccc(Nc2nc(C(=O)N3CCc4ccccc4C3)cs2)cc1	-3%	-7%	0%	.	11%	5%
O=C(N/N=C/c1ccnc2ccccc12)c1ccccc1O	8%	11µM*	15%	.	?	15%
CC1=CC2=NC(=O)/C(=C\c3cccn3CCOc3cc(C)cc(C)c3)C(=N)N2O1	-2%	0%	-3%	18%	21µM*	0%
COc1ccccc1C(=O)Nc1onc2c1CCCC2	.	2.7µM*	.	3.5µM*	.	.
Cc1ccc(N=Nc2c(O)ccc3n[nH]nc23)cc1	?	11µM*	?	.	?	1.6µM*
O=C(O)C(C(=O)/C=C/c1ccco1)=C1SCCS1	-4%	?	7%	-58%	25%	14%
Fc1ccc2c(c1)[C@H]1OCC[C@H]1[C@@H](c1ccco1)N2	2%	-1%	1%	-22%	8%	-2%
Cn1c(=O)n(C)c2cc(/C=N/NC(=O)c3ccc(Cl)cc3)ccc21	2%	-1%	5%	.	?	-5%
Cc1ccc(Sc2c(C=O)c3ccccc3n2C)cc1	3%	2%	-11%	-47%	5.8µM*	2%
Cc1cc(C)c(/C=C/c2onc(C)c2S(=O)(=O)N2CCC(C(=O)NCCc3ccccc3)CC2)c(C)c1	.	-2%	.	.	.	.
CC(C)CNc1nc(N)c([N+](=O)[O-])c(N2CCCCCC2)n1	-1%	0%	-9%	.	7.3µM*	-1%
CCN1CCN(Cc2ccc(NC(=O)c3cc(NC(=O)c4nccnc4N)cc(OC)c3)cc2C(F)(F)F)CC1	-3%	13µM*	-6%	.	-17%	0%
O=C(Nc1ccc(N2CCOCC2)c(Cl)c1)c1c(F)c(F)c(F)c(F)c1F	-13%	-9%	2%	?	-15%	-16%
CCOC(=O)c1c(C)[nH]c(N=Nc2ccc(OC)cc2)c1C	?	7.6µM*	?	.	?	3.5µM*
SMILES	Rab9 prom act	FLuc counter	ELG1 genotox	SMN2 splice enh	ELG1 DNA repair	NPC1 prom act
O=C(CC1CCCCC1)Nc1nc2ccccc2s1	1.6µM*	?	?	11µM*	?	1.8µM*
Cc1ccc(C(=O)Nc2ccc(C(=O)/C=C/c3cccs3)cc2)cc1	?	12µM*	-3%	-8%	?	?
COc1ccc(-c2cc(C(=O)O)c3ccccc3n2)c(OC)c1	-1%	?	16%	20%	9%	-3%
CCOC(=O)c1cc(-c2ccccc2)sc1NC(=O)C(C)N1C(=O)NC(C)(c2ccc(Cl)cc2)C1=O (stereo unspecified)	3%	4%	-6%	10%	26µM*	-1%
Cc1cc(Nc2cnc3ccccc3n2)n(-c2ccccc2)n1	-1%	?	-3%	-23%	-10%	-1%
N#Cc1c(NC(=O)c2ccc(Cn3cc(Br)cn3)o2)sc2c1CCCCC2	-1%	11µM*	1%	?	-8%	21%
O=C(Oc1ccc(/C=N/O)cc1)c1ccccc1	?	12µM*	2%	11%	11%	0%
Cc1cccc(N2CCN(C(=O)C3CCN(C(=O)c4cc5sccc5n4C)CC3)CC2)c1C	.	-15%	.	-47%	.	.
COCCN=C1Sc2nc3ccc(C)cc3cc2CN1Cc1ccco1	22%	11µM*	12%	20%	?	16%
O=C(COC(=O)c1cccc(N2C(=O)C3CC=CCC3C2=O)c1)c1ccccc1 (stereo unspecified)	2%	2.4µM*	4%	.	-3%	19%
CC1CCN(c2nc3nonc3nc2Nc2ccc(F)cc2)CC1	?	-2%	-7%	-36%	?	0%
CN(C)c1cc(N/N=C/c2ccccc2C(F)(F)F)nc(N(C)C)n1	13%	-5%	1%	.	16µM*	-1%
O=C(Nc1ccc(OC(F)(F)F)cc1)c1cnc2n(c1=O)CCS2	14%	-11%	7.3µM*	-55%	?	?
COC(=O)c1cccc(NC(=O)C2COc3ccccc3O2)c1 (stereo unspecified)	?	17µM*	18µM*	9%	?	?
CC(=O)c1c(C)[nH]c(C(=O)OCC(=O)N2CCc3ccccc32)c1C	?	-18%	6%	.	?	4µM*
CCCn1nc(C(=O)NC2CC2)c2ccccc2c1=O	0%	3%	2%	.	18%	-3%
Cc1cc(C)cc(NC(=O)COC(=O)CCCC2=NS(=O)(=O)c3ccccc3N2)c1	-2%	-16%	-1%	-14%	18%	-5%
COc1ccc(C(CNC(=O)c2oc3ccccc3c2C)N2CCCC2)cc1 (stereo unspecified)	-9%	21µM*	-1%	.	-13%	-3%
O=C(/C=C/c1ccccc1Cl)c1ccc[nH]1	27%	7.6µM*	?	19%	?	10%
NC(=O)c1ccc(NC(=O)CCN2C(=O)c3ccccc3C2=O)cc1	10%	0%	1%	.	3%	1%

High-throughput results from PubChem BioAssay.
